Most compounds without a hit are left out; they make up all but 2.9% or so of the library.
mIDH1 inhibitor: qHTS for Inhibitors of mutant isocitrate dehydrogenase 1 (IDH1): qHTS; Isocitrate dehydrogenase [NADP] cytoplasmic (Homo sapiens), O75874; IDH1-R132H enzyme, NADPH consumption, diaphorase/resazurin fluorescence; Potency, µM (doses to about 76.6 µM), actives largely listed as inhibitors; 0.093% of 390,000 active; note: nearly all actives have a fitted effect of over 65% in size
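IDH1-R132H (0.5 ug/mL) preincubated 30 min with compound, then NADPH (0.016 mM) and alpha-KG (2 mM) added; 80 min at RT, pH 7.5. Remaining NADPH coupled via diaphorase/resazurin to fluorescence (540/590 nm); concentration-response curves normalized to no-enzyme control.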
B2AR arrestin: qHTS assay of beta-arrestin-biased ligands of beta2-adrenergic receptor | Beta-2 adrenergic receptor (Homo sapiens), P07550 | beta-arrestin recruitment to beta2AR, cell-based reporter | Potency, µM (series often up to 46.1 µM), most hits filed as activators | 0.02% of 330,000 active; note: nearly all actives have a fitted effect of over 65% in size
D3 antag: qHTS of D3 Dopamine Receptor Antagonist: qHTS; D(3) dopamine receptor (Homo sapiens), P35462; D3R cells, DiscoveRx beta-arrestin luminescence, antagonist mode; stronger effect = lower value; max response, negative = inhibition, %; 2.5% of 360,000 active; AID 652054, 2013; in the data active = max response below about -50%; inconclusive = no clear call, values can overlap the other calls
Target sequence (P35462 whole entry, looked up): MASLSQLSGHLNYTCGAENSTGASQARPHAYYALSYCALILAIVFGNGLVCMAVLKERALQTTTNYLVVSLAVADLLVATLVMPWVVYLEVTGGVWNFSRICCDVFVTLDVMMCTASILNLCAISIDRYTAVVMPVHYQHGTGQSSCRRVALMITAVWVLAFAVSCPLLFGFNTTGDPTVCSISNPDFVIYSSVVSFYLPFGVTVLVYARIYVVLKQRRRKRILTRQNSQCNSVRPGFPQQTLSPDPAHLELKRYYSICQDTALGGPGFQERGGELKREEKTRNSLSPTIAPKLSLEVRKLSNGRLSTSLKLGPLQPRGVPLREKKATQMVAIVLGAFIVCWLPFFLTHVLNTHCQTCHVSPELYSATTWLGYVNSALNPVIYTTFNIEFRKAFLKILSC
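Cells expressing the human receptor were seeded at 1500 cells/well, incubated overnight at 37 degrees C in 5% CO2, then exposed to library compounds with dopamine controls for 90 minutes at 37 degrees C before luminescent detection.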
D3 ag: qHTS of D3 Dopamine Receptor Agonist: qHTS | D(3) dopamine receptor (Homo sapiens), P35462 | D3R DiscoveRx beta-arrestin cells, luminescence, 90 min | max activation, % | 0.58% of 410,000 active | AID 652048, 2013; in the data active = max activation above about 30%
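Agonist-mode cell screen: cells plated at 1500/well and incubated overnight at 37 °C, then exposed to library compounds for 90 min at 37 °C. Detection reagent was added for 30–60 min at room temperature, and luminescence was read.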
Integrin act MD: qHTS for Activators of Integrin-Mediated Alleviation for Muscular Dystrophy; Potency, µM (doses to about 38.3 µM), actives largely listed as activators; 0.064% of 350,000 active; alpha7betagal myoblasts, beta-gal FDG fluorescence, 48 h; note: nearly all actives have a fitted effect of over 60% in size
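alpha7betagal+/- myoblasts (passage 13, 250/well) treated 48 h at 37C with compounds at 1:260 dilution of DMSO stock. Lysed, then beta-galactosidase activity read as FDG fluorescence (ex 480/em 540) after 30 min, with pre-read for autofluorescence.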
Numbers stand for hits; i = inactive; ? = inconclusive; nt = not tested or not shown; ! = not confirmed by another sample. Unless noted, calls come from the whole dose curve; as a rule, active = well fitted curve in the direction sought with a large enough effect; inconclusive = small, poorly fitted or top-dose-only effect, or another doubt; inactive = no such curve, though single readings can be large; an effect the other way counts as inactive or inconclusive.

SMILES	mIDH1 inhibitor	B2AR arrestin	D3 antag	D3 ag	Integrin act MD
O=C(CCN1CCN(c2ccc(Cl)cc2)CC1)Nc1nccs1	i	i	-66	i	i
CN(C)C(=O)CNC(=O)Cc1ccccc1	nt	nt	nt	i	nt
CCCNC(=O)COC(=O)c1ccccc1C(=O)c1ccc(Cl)c([N+](=O)[O-])c1	i	i	-101.3	i	i
CC(C)c1ccc(NC(=O)CSc2nc3ccccc3nc2Cc2ccccc2)cc1	i	nt	nt	i	nt
Cc1ccc(C)c(S(=O)(=O)Nc2ccc(C(=O)NCC(c3ccco3)N(C)C)cc2)c1 (configuration not stated)	i	i	-53	i	i
COc1cc(Cl)ccc1OC1(C)CCN(Cc2ccccc2OC(F)F)C1 (configuration not stated)	nt	nt	?	i	nt
Cc1ccc(N(C)C(=O)Cn2ncc3c([nH]c4ccccc43)c2=O)cc1C	i	nt	nt	i	nt
O=C1c2cccnc2C(O)N1Cc1ccc(F)cc1 (configuration not stated)	i	i	-65.5	i	i
COc1cc([N+](=O)[O-])cc(/C=N/NC(=O)c2cccnc2)c1O	i	i	?	i	?
COc1ccc(NC(=S)N(CCCN2CCC(C)CC2)Cc2cccs2)cc1Cl	i	i	-80	i	i
O=C(CN1CCSC1=NCc1ccccc1)c1ccc(Cl)cc1	i	i	-66.9	i	i
O=C(c1ccco1)N1CCN(Cc2ccc(Br)cc2)CC1	i	i	i	33	i
C#CCOCCOCCOCCNc1nc(N2CCN(C(=O)CCCCCCCCCCNC(=O)Cn3cc(CCCCCN)nn3)CC2)nc(N2CCN(C(=O)CCCCCCCCCCNC(=O)[C@H]([C@@H](C)CC)n3cc(CCCCN=C(N)N)nn3)CC2)n1	i	i	-63	i	i
CCCCc1ccc(Nc2cc(C)nc(-n3nc(C)cc3C)n2)cc1	i	nt	nt	i	nt
Cc1cc2oc(=O)cc(CN3CCN(Cc4ccccc4)CC3)c2cc1Cl	i	i	?	i	i
C[C@@H]1[C@@H](Sc2ccccc2)CC(=O)O[C@@H]1c1ccc(-c2ccccc2)cc1	i	nt	i	i	i
O=C(NCC(c1ccco1)S(=O)(=O)c1ccc(Cl)cc1)c1ccc(C(F)(F)F)cc1 (configuration not stated)	i	nt	nt	i	nt
O=C(CSc1nc2c(sc3ccccc32)c(=O)n1CCCN1CCCC1)NCC1CCCO1 (configuration not stated)	i	i	-57	i	i
CCC(C)[C@@H](NC(=O)OC(C)(C)C)c1nnc(S(=O)(=O)Cc2cccc(C)c2)o1 (some centres not stated)	i	i	-54	i	i
COc1cc(NS(=O)(=O)c2ccc(N)cc2)nc(C)n1	nt	nt	nt	i	nt
CCOc1ccc(OCC)c(-c2c(=O)n(OCc3ccc(C(C)(C)C)cc3)c3ccccc3[n+]2[O-])c1	i	i	i	52	i
C[C@H]1COC(=O)[C@H](Cc2ccc(F)cc2)C/C=C\C[C@H](CC(=O)NCCO)C(=O)N1	i	i	i	30.3	i
COCCNCCCCSc1ccc(Cl)cc1	i	i	-59.4	i	i
COC(=O)c1ccc2c(c1)C(C)(C)C(/C=C/c1ccccc1O)=[N+]2C	35.5µM	i	?	i	i
Cc1ccc(-n2nc(C(=O)N3CCN(c4cccc(C(F)(F)F)c4)CC3)c3c4ccccc4n(C)c3c2=O)cc1	nt	nt	nt	i	nt
SMILES	mIDH1 inhibitor	B2AR arrestin	D3 antag	D3 ag	Integrin act MD
CCn1c(C(=O)NCCCN2CCc3ccccc3C2)cc2sccc21	i	i	-73	i	i
O=C1CC(c2cccc(Cl)c2)CC(O)=C1C=Nc1cccc(Cl)c1 (configuration not stated)	i	i	i	i	i
O=C(COc1ccc(S(=O)(=O)N2CCCCC2)cc1)NCc1cccnc1	i	i	i	36	i
O=C(Nc1cc2c(cc1C(=O)c1ccc(Br)cc1)OCCO2)c1ccc(Cl)cc1	i	nt	nt	i	nt
CN1CCN(CCC(=O)N2c3ccccc3Sc3ccc(C(F)(F)F)cc32)CC1	i	i	-53	i	i
CCc1nnc(NC(=O)CSc2nc(-c3ccc(F)cc3)cc(-c3ccccc3)c2C#N)s1	i	i	i	i	i
COc1cc(-c2cc(OC)c3c(C)oc(C)c3c(=O)c2)ccc1OC(=O)c1cccc(C)c1	i	nt	nt	i	nt
O=C(NCCc1ccccc1)C1CCCN1C(=O)Nc1cccc(Cl)c1 (configuration not stated)	i	i	-73.1	i	i
O=C(CN1CCC(C(=O)c2ccc(F)cc2)CC1)Nc1ccccc1Cl	i	i	-57	i	i
O=C(c1cc(C2CC2)nc2ccc(Br)cc12)N1N=C(C(F)F)CC1(O)C(F)F (configuration not stated)	i	i	-62	i	i
Cc1nc(N2CCN(c3ccccn3)CC2)c2c(C)c(C(=O)Nc3c(F)cc(F)cc3Br)sc2n1	i	i	i	39	i
O=C(Nc1cccc(OC(F)(F)F)c1)C1Cc2c(-c3ccc4c(c3)OCO4)ccnc2O1 (configuration not stated)	nt	nt	-55	i	nt
CCCOc1ccc(F)cc1-c1cc(C(=O)NCc2cccc(Cl)c2)[nH]n1	nt	nt	i	i	nt
CCOC(=O)COc1ccccc1C1C(C(=O)OC)=C(C)NC2=C1C(=O)c1ccccc12 (configuration not stated)	i	nt	nt	i	nt
CCOc1ccc(NC(=O)c2cc(S(=O)(=O)N3CCC(C)CC3)cn2C)cc1	i	nt	nt	i	nt
COc1cccc(CC(=O)Nc2ccc3nc(N4CCC(C)CC4)cc(C)c3c2)c1	i	nt	nt	i	nt
FC(F)(F)c1cccc(NC(=S)N2CCN(c3ccccn3)CC2)c1	i	i	-106.3	i	i
Cc1cc2c(Nc3ccccc3)ncnc2s1	i	i	-61.2	i	i
COc1ccc(NC(=O)Cn2c(SCc3ccc(C)cc3)nc3cccnc32)cc1OC	i	nt	nt	i	nt
CCOC(=O)c1c(NC(C)=O)sc2c1CCC(C=O)=C2Sc1ccccc1	i	i	-58	i	i
COc1ccccc1NC(=O)CN1CCC(C(=O)c2ccc(F)cc2)CC1	i	i	-70	i	i
CCOc1ccccc1NC(=O)COC(=O)c1c[nH]c2ccccc12	i	i	i	i	i
CNCc1ccccc1Sc1cccc(O)c1	i	i	i	i	i
CCOc1ccc(NC(=S)NC(=O)c2cncc(Br)c2)cc1	i	nt	i	i	i
O=C(CN1CCN(c2ccccc2F)CC1)N1CCc2ccccc21	i	i	-53.9	i	i
C=CCn1c(SCC(=O)Nc2ccc(C(=O)O)cc2)nc2scc(-c3ccccc3)c2c1=O	i	i	-71	i	?
Cc1c(NC(=O)COC(=O)C2CC3C=CC2C3)c(=O)n(-c2ccccc2)n1C (configuration not stated)	i	i	-76	i	i
